Molecules are shown by their SMILES. “And” between values parts separate entries of the source, which are not always exact repeats. Equal entries are not always repeated. About 7,200 (1.8%) of roughly 410,000 compounds were called active. Another 7% or so got no clear call; they are omitted. Calls come from the whole dose curve; as a rule, active = well fitted activation curve with a large enough effect; inconclusive = small, poorly fitted or top-dose-only effect, or another doubt; inactive = no such curve, though single readings can be large or run the other way. The entries come from a sample that favours actives as a whole. Where a call stands in place of a potency, no number is given.
Potency is the fitted concentration of half-maximal effect.

The nature of the experiment: qHTS of TDP-43 Inhibitors. Note: nearly all actives have a fitted effect of over 50% in size. The settings on record: TDP-43 expressing yeast growth rescue, BacTiter-Glo, 24 h; series mostly up to 46.1 µM. A digest of the protocol:
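In this qHTS, compounds that restore growth of yeast expressing TDP-43 appear as activators. Cells (OD600=0.02, galactose medium, raffinose-pregrown) are incubated with compound 24 hr at 30 deg C and growth is quantified by BacTiter-Glo.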
In general terms: qHTS replaces the single test concentration by a dilution series.
With `O=C(OCC(=O)N1CCOCC1)c1ccc(N2CCOCC2)c([N+](=O)[O-])c1`, the growth rescue (activation) is 7.7% [at 9.22 µM] (inactive).
As for `CCOC(=O)c1ccc(-n2c(CCC(=O)O)ccc2-c2ccccc2)cc1`, the Potency is 25.1 µM (active) and 35.5 µM (active).
For the compound `NNC(=O)c1ccc(COCC(F)(F)C(F)F)cc1`, the Potency entry was “inactive”.
For the compound `O=C1CC(c2ccc(F)cc2F)c2cc3c(cc2N1)OCO3` (stereo not given), the Potency result was “inactive”.
With `Cc1cc(O)cc(O)c1C(=O)Cc1cnn(-c2ccccc2)c1`, the Potency is 8.91 µM (active).
In the case of `O=C(NCc1ccc2c(c1)CCN2C(=O)c1ccccc1)Nc1cc(F)ccc1F`, the Potency result is “inactive”.
On to `Cc1ccccc1NC(=O)Cn1cc(C(=O)c2cccs2)c2ccccc21`, for which the Potency result is “inactive”.
Consider `COc1ccc(-c2nnc(SCC(=O)Nc3ccc(C(C)C)cc3)nc2-c2ccc(OC)c(OC)c2)cc1OC`, for which the Potency result is “inactive”.
Regarding `CCn1c(CNS(=O)(=O)c2ccc(Cl)cc2)n[nH]c1=S`, the Potency result is “inactive”.
For `CCC(C)N(C(=O)CSc1ncnc2c1cnn2-c1ccccc1)C1CCS(=O)(=O)C1` (stereo not given), the Potency result is “inactive”.
Turning to `COc1ccc(CNC(=O)CSc2n[nH]c(-c3ccc(F)cc3)n2)cc1`, the Potency result is “inactive”.
Same read-out and setting: the value for `CCc1nnc(SCC(=O)Nc2cc(OC)ccc2OC)nc1CC` was “inactive”; that for `C[C@H]1NS(=O)(=O)c2cc(Cl)ccc2O[C@@H]1c1ccccc1` was “inactive”.
Turning to `CCOc1ccc(NC(=O)c2cc(S(=O)(=O)N3CCCC3)c[nH]2)cc1`, the Potency result is “inactive”.
The same measure, in the same setting: the value for `Cc1ccc(NC(=O)C2CC(c3ccc(F)cc3)=NO2)cc1` (stereo not given) was “inactive”; that for `CCOc1c(Br)cc(/C=C2\C(=O)N(CCC#N)N=C2C)cc1OC` was “inactive”; that for `COc1ccccc1N1CCN(/N=C\C(Br)=C\c2ccccc2)CC1` was 11.2 µM (active).
Regarding `CNC(=O)c1ccsc1NC(=O)c1ccc(S(=O)(=O)N2CCc3ccccc32)cc1`, the Potency entry is “inactive”.
Still for that read-out and setting: the value for `COc1cc(OC)c(OC)cc1/C=C/c1nc2cc3ccccc3cc2c(=O)n1-c1ccc(F)c(Cl)c1` was “inactive”.
As for `Cc1cc2ccccc2n1CCNC(=O)COc1ccc2ccccc2c1`, the Potency is 35.5 µM (active).
On the same count and under the same terms, under `CC(C)c1ccc(NC(=O)c2ccc3c(O)c(S(=O)(=O)c4ccccc4)c(=O)[nH]c3c2)cc1` stands “inactive”; under `Cc1ccc(CN2C(=O)SC(Nc3ccccc3)C2=O)cc1` (stereo not given), “inactive”.
On to `COc1ccc(NC(C)=O)cc1NC(=O)CN1CCN(c2ccc(F)cc2)CC1`, for which the Potency entry is “inactive”.
Still for that read-out and setting: the value for `Cc1ccc(C(=O)CC2(O)C(=O)N(CCc3ccccc3)c3ccc(Br)cc32)cc1` (stereo not given) was 35.5 µM (active); that for `Cc1cc(C)cc(Nc2ncnc3onc(-c4ccc(F)cc4)c23)c1` was “inactive”; that for `COc1ccc(CN2CN(C(C)C)CSC2=S)cc1` was “inactive”.
`COc1ccc(OCCn2cc(C(=O)C3CCCCC3)c3ccccc32)cc1`: the Potency result was “inactive”.
Take `O=C(Nc1cc(-c2nc3ccccc3o2)ccc1Cl)c1cc([N+](=O)[O-])ccc1N1CCOCC1`: the Potency result is “inactive”.
As for `O=C(Nc1nc2c(s1)CCCC2)c1ccccc1F`, the Potency entry was “inactive”.
Consider `CSc1oc(-c2cccs2)nc1S(=O)(=O)c1ccc(Br)cc1`, for which the Potency entry was “inactive”.
In the case of `Cc1ccc(N(CC(=O)NCC(C)c2ccccc2)S(=O)(=O)N(C)C)cc1` (stereo not given), the Potency result is “inactive”.
The same measure, in the same setting: under `O=C(CSc1nccn1-c1cccc(F)c1)NC1CCCC1` stands “inactive”.
Take `CCOC(=O)c1ccc2c(c1)N(Cc1cccc(OC)c1)C(=O)c1ccccc1S2(=O)=O`: the Potency result was “inactive”.
Same read-out and setting: under `Cc1nc(NC(=O)c2ccc3c(c2)OCCO3)ccc1Br` stands 12.6 µM (active); under `COc1ccc(-c2noc(CSc3nnc(-c4ccccc4)n3-c3ccc(F)cc3)n2)c(OC)c1`, “inactive”; under `CCOC(=O)c1c(NC(=O)Cc2coc3ccc(CC)cc23)sc2c1CCC2`, “inactive”.
Turning to `NS(=O)(=O)c1ccc(NC(=O)C(=O)Nc2ccc3nc4n(c(=O)c3c2)CCCCC4)cc1`, the Potency entry was “inactive”.
In the case of `Cc1ccc2nc(/C(C#N)=C/c3ccc(-c4ccc(C(=O)OC(C)C)cc4)o3)[nH]c2c1`, the Potency entry is “inactive”.
On to `COc1ccc(NC(=O)C2Cc3c(-c4ccc(Cl)cc4)ccnc3O2)cc1` (stereo not given), for which the Potency was 14.1 µM (active).
Still for that read-out and setting: the value for `Cc1csc(NC(=O)CSc2nnc(-c3cccnc3)o2)n1` was “inactive”.
Turning to `CCSc1nnc2c(n1)OC(c1ccc(OCC(=O)O)cc1)Nc1ccccc1-2` (stereo not given), the growth rescue (activation) is -36.7% [at 9.22 µM] (inactive).
Consider `CCN(CC)S(=O)(=O)c1nnc(NC(=O)COc2ccccc2Cl)s1`, for which the Potency result is “inactive”.
On to `Cc1cccc(C)c1NC(=O)C(Cl)C(=O)c1ccccc1` (stereo not given), for which the Potency was 3.98 µM (active).
Turning to `CCCNC(=O)C1CCC(Cn2c(=O)c3sccc3n(Cc3ccccc3F)c2=O)CC1` (stereo not given), the Potency entry was “inactive”.
Take `O=C(Nc1ccccc1Br)c1cc(CN2CCCC2)on1`: the Potency entry is “inactive”.
For `CCOc1cc(C(=O)Nc2nnc3n2CCS3)cc(OCC)c1OCC`, the Potency entry was “inactive”.
Same read-out and setting: the value for `COc1ccc(-n2nnnc2CNC(=O)c2ccc3ccccc3c2)cc1` was 20 µM (active); that for `O=C(Nc1ccc2oc(-c3ccc(O)c(Br)c3)nc2c1)c1cc2ccccc2o1` was “inactive”; that for `Cc1ccc(C(=O)O/N=C(\N)c2ccccn2)cc1Cl` was 7.08 µM (active).
The same measure, in the same setting: the value for `COc1ccc(CCNC(=O)c2ccc(-n3c(C)cc4c3CCCC4)cc2)cc1OC` was “inactive”; that for `CC(=O)Nc1ccc(NC(=O)CSc2nnnn2-c2ccccc2F)cc1` was “inactive”; that for `CCOc1ccc(N(CC)C(=O)c2cc3c(=O)oc4ccccc4c3s2)cc1` was “inactive”.
In the case of `COc1cccc(CN2CCc3nc(SCC(=O)Nc4ccccc4)[nH]c(=O)c3C2)c1`, the Potency entry was “inactive”.
Consider `COc1cc(NC(=O)c2cc(-c3ccc(F)cc3OC(C)C)n[nH]2)cc(OC)c1OC`, for which the Potency was 28.2 µM (active).
With `COC(C[C@@H]1O[C@@H]1C(=O)[C@H](C)OCc1ccccc1)OC`, the Potency result is “inactive”.
Regarding `CCOC(=O)c1cc2c(=O)n3ccccc3nc2n(CC2CCCO2)c1=NC(=O)c1ccc(C(C)(C)C)cc1` (stereo not given), the Potency result was “inactive”.
As for `CNC(=O)c1ccc(-c2nc(CN3CCc4ccccc43)c(C)o2)cc1`, the Potency was 10 µM (active).
On to `COc1ccc(S(=O)(=O)N2CCOCC2)c(C)c1C`, for which the Potency entry is “inactive”.
The same measure, in the same setting: the value for `COc1ccc(N2CCN(C(=O)c3c(C)oc4nc(C)nc(N5CCCC5)c34)CC2)cc1` was “inactive”; that for `N/C(=N\OC(=O)Cc1ccccc1[N+](=O)[O-])c1ccc(Br)cc1` was 15.8 µM (active); that for `CCOc1ccc(NC(=O)CSc2nncn2C)cc1` was “inactive”.
As for `Cc1ccccc1C(=O)O`, the Potency entry is “inactive”.
As to `CC1(C(=O)NS(=O)(=O)c2ccccc2)CCN1C(=O)c1ccccc1` (stereo not given), the Potency entry was “inactive”.
Consider `COC(=O)c1ccccc1NC(=O)c1ccc(COc2ccccc2Cl)o1`, for which the Potency result is “inactive”.
As to `CCOc1cc(/C=N/Nc2cc(C)nc3ccc(C)cc23)ccc1O`, the Potency is 15.8 µM (active).
On the same count and under the same terms, under `COc1ccc(-c2nn(CC(=O)Nc3ccccc3F)c3c2cnc2ccc(F)cc23)cc1` stands “inactive”; under `CCCN(CCC)S(=O)(=O)c1ccc(C(=O)Nc2sc3c(c2C(=O)OC)CCN(CC)C3)cc1`, “inactive”.
In the case of `CCOc1ccccc1NC(=O)CN1CCCN(Cc2cccc(Cl)c2)S1(=O)=O`, the Potency entry was “inactive”.
As for `COC(C/C=C/C(=O)[C@@H](C)OCc1ccccc1)OC`, the Potency was 20 µM (active).
On the same count and under the same terms, under `COc1ccccc1-c1noc(-c2ccc(NCc3ccccc3)c([N+](=O)[O-])c2)n1` stands “inactive”.
On to `C=CCNc1nc(Nc2ccc(Cl)cc2)nc(OC)n1`, for which the Potency is 35.5 µM (active).
In the case of `Cc1cc(NC(=O)CSc2nccn2-c2ccc([N+](=O)[O-])cc2)no1`, the Potency result was “inactive”.
Take `CSc1nnc(NC(=O)c2nc(S(=O)(=O)Cc3ccc(C)cc3)ncc2Cl)s1`: the Potency is 11.2 µM (active).
On to `C/C(=N\NC(=O)Cc1ccccc1[N+](=O)[O-])c1cccnc1`, for which the Potency entry is “inactive”.
Regarding `COc1ccc(NC(=O)NC(C)c2c(-n3cccc3)sc(C)c2C)cc1OC` (stereo not given), the Potency entry is “inactive”.
As to `COc1ccc2c(c1)C(c1cccs1)=NNC(c1cccnc1)=N2`, the growth rescue (activation) was -15% [at 9.22 µM] (inactive).
With `Cc1nc2cc(C(F)(F)F)ccc2n1CCNc1nc(-c2cc(Cl)c(N)c(Cl)c2)cs1`, the Potency was 22.4 µM (active).
With `CCN(CC)C(=O)Oc1ccc(Br)cc1C(=O)Nc1ccc(F)c(Cl)c1`, the Potency result is “inactive”.
For `Cc1cccc(Oc2c([N+](=O)[O-])c(=O)n(C)c3ccccc23)c1`, the Potency is 11.2 µM (active).
On the same count and under the same terms, under `O=C(NC1(C(F)(F)F)NC(=O)N(Cc2cccnc2)C1=O)c1ccccc1Cl` (stereo not given) stands “inactive”; under `Cc1nn(-c2ccccc2)c(-n2cccc2)c1C(=O)O`, “inactive”.
Same read-out and setting: the value for `O=C(Nc1ccc(Br)cc1)c1cc2nc(-c3ccccc3)cc(-c3ccccc3)n2n1` was “inactive”.
On to `CCOC(=O)C1CCCN(CC(=O)Nc2cc(C)c3c(=O)oc4ccccc4c3n2)C1` (stereo not given), for which the Potency entry was “inactive”.
The same measure, in the same setting: the value for `Cc1ccc2nc(-c3ccc(O)cc3)c(Nc3ccc4c(c3)OCO4)n2c1` was “inactive”.
For the compound `O=C(Nc1ccccc1C(F)(F)F)c1cc(-c2ccc(O)cc2)on1`, the Potency is 12.6 µM (active).
Take `COc1ccc2c(c1)Cc1sc(NC(=O)c3ccccc3Br)nc1-2`: the Potency entry is “inactive”.
On to `COc1ccccc1-c1n[nH]c2c1[C@H](C)CC[C@H]2C(C)C`, for which the Potency was 25.1 µM (active).
For `CC(C)NS(=O)(=O)c1ccc(NC(=O)C2CCCCC2)cc1`, the Potency entry is “inactive”.
On to `CCOc1ccc(C(=O)Nc2ccc3nc4c(c(Nc5ccccc5OC)c3c2)CCCC4)cc1`, for which the Potency result is “inactive”.
With `COc1ccc(CC(=O)Nc2nnc3n2CCS3)cc1OC`, the Potency result was “inactive”.
For the compound `Cc1cc(C)c(S(=O)(=O)N2CCOCC2)cc1C`, the Potency entry was “inactive”.
On to `C=CCn1c(-c2ccccc2OCC)n[nH]c1=S`, for which the Potency entry is “inactive”.
For `O=C(Nc1cccc2cccnc12)c1cccc2c(Br)cccc12`, the Potency result is “inactive”.
`Cc1ccc(C)c(N2CCN(C(c3ccccc3)c3nnc(-c4ccccc4)o3)CC2)c1` (stereo not given): the Potency entry is “inactive”.
Consider `O=C(CSc1nc2c(c(=O)[nH]1)CN(Cc1ccc3c(c1)OCO3)CC2)Nc1cc(F)ccc1F`, for which the Potency result is “inactive”.
Regarding `Cc1ccc(-n2c(Cc3cccs3)nnc2SCC(=O)OC(C)C)cc1`, the Potency entry was “inactive”.
Take `Cc1cccc(N2CCN(C(=O)c3ccc(Nc4nc5ccccc5n5nnnc45)cc3)CC2)c1C`: the Potency result was “inactive”.
As for `CC(=O)c1ccc(NC(=O)c2nc3nc(C)cc(C(F)F)n3n2)cc1`, the Potency entry is “inactive”.
Turning to `CC(C)(C)C1CCc2c(sc(NC(=O)c3ccccc3F)c2C(=O)N2CCCCC2)C1` (stereo not given), the Potency entry was “inactive”.
Consider `COc1ccc(CN2CN(C3CCCC3)CSC2=S)cc1`, for which the Potency is 15.8 µM (active).

The values above are taken from PubChem BioAssay AID652104 (National Center for Advancing Translational Sciences (NCATS), 2013).
